From PubChem BioAssay come the findings set out here.

Test [1] in a line: yeast TOR pathway RPL19A-GFP modulators, primary screen, cell-based, S. cerevisiae, multiplex flow cytometry (AID 1862; in the data active means percent of DMSO control GFP below about 86%;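 further: lower values mimic rapamycin by blocking the RPL19A rise seen in DMSO cells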). Conditions: S. cerevisiae RPL19A-GFP strain, flow cytometry fluorescence, 3 h; at 10 µM; stronger effect = lower value. (Flow cytometry measures light scatter and fluorescence of single cells or particles in a stream.)
A short description of test [2]: modulators of MEP2-GFP levels in yeast, primary screen, S. cerevisiae, multiplex flow cytometry (AID 1867).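 Further: median GFP channel fluorescence of barcode-gated MEP2-GFP cells measured by flow cytometry.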 Conditions: S. cerevisiae MEP2-GFP strain, 3 h, at 10 µM, stronger effect = higher value, 100% means same as DMSO wells.
The nature of test [3]: modulators of CIT2-GFP expression in yeast, primary screen, S. cerevisiae, GFP fusion, multiplex flow cytometry (AID 1870;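 active means percent response above a set limit, the screen-wide mean plus 3 SD, cut at about 130% in these data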;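 further: barcoded CIT2-GFP strain pooled with four other GFP strains with rapamycin as positive control; median GFP fluorescence per well over plate mean of DMSO wells so 100% = DMSO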). Conditions: 3 h, at 10 µM, stronger effect = higher value.
Test [4] in a line: modulators of LAP4-GFP expression in yeast, primary screen, S. cerevisiae, multiplex flow cytometry (AID 1873;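 active means GFP signal, as percent of the solvent control, above the screen mean plus 3 SD, about 149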). Conditions: 3 h, at 10 µM, stronger effect = higher value.
Test [5] in a line: modulators of AGP1-GFP expression in yeast TOR pathway, primary screen, cell-based, multiplex flow cytometry, S. cerevisiae (AID 1887;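 active means GFP signal above the screen-wide mean plus 3 SD, that is over about 124.5% of the solvent control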;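 further: AGP1-GFP fusion strain of S. cerevisiae within a five-strain barcoded multiplex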). Conditions: 3 h, at 10 µM, stronger effect = higher value.
A short description of test [6]: inhibitors of CD8+ T cell-vesicle binding, pilot screen, LFA-1/ICAM-1 modulator project, MLPCN validation set, flow cytometry (AID 2523;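 active means response below a set limit, under 55% cells CD8-positive and vesicle-bound, and CD8 cells' 90th-percentile brightness under 279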;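 on vesicle binding response: mean PE anti-B7-1 fluorescence of CD8+ cells relative to row control; 100% = QL9-loaded vesicles with DMSO vehicle in the same plate row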). To be noted: 2C mouse CD8+ T cells, at 7 µM, stronger effect = lower value; double positive events: measured here: CD8+/vesicle+ event percentage.
Test [7] deals with Integrin beta-1 (Homo sapiens) + Integrin alpha-4 (Homo sapiens) (UniProt P13612+P05556). Briefly: inhibition of HUTS-21 binding to VLA-4, pilot screen, VLA-4 allosteric modulator project, U937 cells, HUTS-21 mAb, flow cytometry, validation set (AID 2674;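 active means inhibition above 50%, about 3 SD of the validation set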;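 further: antibody binding induced by the VLA-4 ligand LDV present at three times its Kd; 0% = LDV ligand with antibody and no compound and 100% = antibody without LDV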). Conditions: HUTS-21 LIBS mAb binding, at 6.7 µM, stronger effect = higher value, binding induced by LDV ligand.
Integrin beta-1 (Homo sapiens) + Integrin alpha-4 (Homo sapiens), sequence (P05556 whole entry, looked up): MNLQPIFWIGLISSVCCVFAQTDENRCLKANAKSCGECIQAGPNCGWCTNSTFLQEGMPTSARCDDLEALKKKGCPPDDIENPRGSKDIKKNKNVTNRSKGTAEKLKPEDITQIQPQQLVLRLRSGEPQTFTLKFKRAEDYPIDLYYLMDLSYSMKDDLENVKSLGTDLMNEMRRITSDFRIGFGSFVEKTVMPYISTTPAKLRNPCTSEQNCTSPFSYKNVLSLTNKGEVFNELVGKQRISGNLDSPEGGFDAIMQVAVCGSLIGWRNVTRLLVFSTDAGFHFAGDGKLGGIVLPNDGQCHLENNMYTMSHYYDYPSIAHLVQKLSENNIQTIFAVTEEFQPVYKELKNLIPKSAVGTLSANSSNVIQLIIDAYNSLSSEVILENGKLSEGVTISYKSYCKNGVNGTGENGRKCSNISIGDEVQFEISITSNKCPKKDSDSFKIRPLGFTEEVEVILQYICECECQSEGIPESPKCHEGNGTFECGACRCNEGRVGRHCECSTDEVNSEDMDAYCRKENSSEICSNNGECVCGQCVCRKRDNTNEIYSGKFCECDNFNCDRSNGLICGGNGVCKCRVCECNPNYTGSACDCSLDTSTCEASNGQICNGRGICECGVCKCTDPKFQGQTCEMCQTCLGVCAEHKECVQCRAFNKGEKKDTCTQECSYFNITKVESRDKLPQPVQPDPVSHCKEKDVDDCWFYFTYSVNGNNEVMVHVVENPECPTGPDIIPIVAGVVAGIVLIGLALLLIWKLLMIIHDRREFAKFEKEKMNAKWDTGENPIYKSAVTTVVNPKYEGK
Integrin beta-1 (Homo sapiens) + Integrin alpha-4 (Homo sapiens), sequence (P13612 whole entry, looked up): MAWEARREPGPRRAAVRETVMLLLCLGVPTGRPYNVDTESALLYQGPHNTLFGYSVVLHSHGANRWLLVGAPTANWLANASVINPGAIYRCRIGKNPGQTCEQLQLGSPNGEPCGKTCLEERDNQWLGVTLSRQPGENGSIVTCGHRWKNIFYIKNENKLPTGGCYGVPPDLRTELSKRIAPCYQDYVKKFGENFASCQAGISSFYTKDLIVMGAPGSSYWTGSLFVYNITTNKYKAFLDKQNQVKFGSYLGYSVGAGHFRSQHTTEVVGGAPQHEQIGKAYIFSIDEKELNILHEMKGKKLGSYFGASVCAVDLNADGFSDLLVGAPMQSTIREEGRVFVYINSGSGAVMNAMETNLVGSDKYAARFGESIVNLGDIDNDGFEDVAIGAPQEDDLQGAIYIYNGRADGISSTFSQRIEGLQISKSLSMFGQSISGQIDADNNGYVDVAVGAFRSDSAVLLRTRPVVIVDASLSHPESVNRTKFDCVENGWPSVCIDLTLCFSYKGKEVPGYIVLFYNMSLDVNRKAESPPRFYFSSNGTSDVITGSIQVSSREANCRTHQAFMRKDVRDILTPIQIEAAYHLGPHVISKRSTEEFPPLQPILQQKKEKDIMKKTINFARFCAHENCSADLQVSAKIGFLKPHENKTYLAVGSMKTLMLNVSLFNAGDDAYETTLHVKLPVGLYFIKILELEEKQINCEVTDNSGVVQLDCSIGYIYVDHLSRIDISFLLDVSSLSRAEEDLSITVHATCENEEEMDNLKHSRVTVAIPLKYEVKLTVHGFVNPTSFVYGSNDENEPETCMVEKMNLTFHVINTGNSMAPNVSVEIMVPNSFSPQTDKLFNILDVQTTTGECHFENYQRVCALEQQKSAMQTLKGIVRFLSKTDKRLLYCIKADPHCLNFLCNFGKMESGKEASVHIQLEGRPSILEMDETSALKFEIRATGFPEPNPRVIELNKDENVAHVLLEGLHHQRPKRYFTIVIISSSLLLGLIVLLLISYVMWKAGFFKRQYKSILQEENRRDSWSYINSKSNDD
A short description of test [8]: superoxide lowering in aged yeast cells, pilot screen, validation compound set (AID 2706;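 active means superoxide response below 65% of plate, a cut near 3 SD across the whole screen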;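 further: yeast exposed to compound for one week at 30 degrees C before staining; 100% = mean of all compound wells on the same plate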). Conditions: S. cerevisiae aging, superoxide DHE fluorescence; at 10 µM; stronger effect = lower value.
Test [9] has as its target Beta-adrenergic receptor kinase 1 (Homo sapiens) (UniProt P25098). Briefly: GRK2 binders displacing RNA aptamer, biochemical, validation, human GRK2, bead flow cytometry (AID 488806;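 active means aptamer binding inhibition above 30%, about 3 SD of noise from non-fluorescent compounds; inactive means inhibition at or below 30%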). To be noted: bead-bound GRK2, FAM-aptamer displacement, at 10 µM, stronger effect = higher value.
The target of test [10] is Beta-2 adrenergic receptor (Homo sapiens) (UniProt P07550). As to the kind of experiment: beta2AR agonists driving receptor internalization, pilot screen, cell-based, FAP fluorogen, flow cytometry, validation set (AID 504459;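 active means percent response above 42, roughly 3 SD of non-fluorescent test compounds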;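 further: agonist-driven loss of surface beta2AR via internalization measured by FAP dye flow cytometry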). To be noted: Am2.2-beta2AR cells, FAP surface receptor flow cytometry; at 10 µM; stronger effect = higher value.
Beta-2 adrenergic receptor (Homo sapiens), sequence (P07550 whole entry, looked up): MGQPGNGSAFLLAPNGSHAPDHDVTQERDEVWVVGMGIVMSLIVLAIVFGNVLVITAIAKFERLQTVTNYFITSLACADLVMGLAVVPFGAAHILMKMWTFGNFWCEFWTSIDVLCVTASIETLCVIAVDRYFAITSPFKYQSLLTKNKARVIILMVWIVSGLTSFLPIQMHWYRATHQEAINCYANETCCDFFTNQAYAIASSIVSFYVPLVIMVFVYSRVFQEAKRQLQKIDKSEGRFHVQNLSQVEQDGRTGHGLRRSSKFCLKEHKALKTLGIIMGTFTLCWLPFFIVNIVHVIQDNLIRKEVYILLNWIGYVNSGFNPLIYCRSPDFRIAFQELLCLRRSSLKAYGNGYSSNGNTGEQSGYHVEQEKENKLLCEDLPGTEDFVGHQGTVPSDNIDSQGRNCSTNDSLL
Test [11] deals with AP-2 complex subunit beta (Homo sapiens) (UniProt P63010). As to the kind of experiment: inhibitors of arrestin peptide binding to AP2, pilot screen, biochemical, validation set, GST-AP2 beads, flow cytometry (AID 504541;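 active means inhibition above 54%, about 3 SD of non-fluorescent compounds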;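 further: AP2 carries R879A mutation and is captured from E. coli lysate; bead-bound FITC arrestin peptide fluorescence measuring arrestin peptide binding to AP2; 0% = DMSO wells and 100% = excess unlabeled arrestin peptide control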). Conditions: FITC arrestin peptide, at 10 µM, stronger effect = higher value, AP2 beta2 appendage fragment, R879A mutant.
AP-2 complex subunit beta (Homo sapiens), sequence (P63010 whole entry, looked up, the tested form may be a part, one chain of several): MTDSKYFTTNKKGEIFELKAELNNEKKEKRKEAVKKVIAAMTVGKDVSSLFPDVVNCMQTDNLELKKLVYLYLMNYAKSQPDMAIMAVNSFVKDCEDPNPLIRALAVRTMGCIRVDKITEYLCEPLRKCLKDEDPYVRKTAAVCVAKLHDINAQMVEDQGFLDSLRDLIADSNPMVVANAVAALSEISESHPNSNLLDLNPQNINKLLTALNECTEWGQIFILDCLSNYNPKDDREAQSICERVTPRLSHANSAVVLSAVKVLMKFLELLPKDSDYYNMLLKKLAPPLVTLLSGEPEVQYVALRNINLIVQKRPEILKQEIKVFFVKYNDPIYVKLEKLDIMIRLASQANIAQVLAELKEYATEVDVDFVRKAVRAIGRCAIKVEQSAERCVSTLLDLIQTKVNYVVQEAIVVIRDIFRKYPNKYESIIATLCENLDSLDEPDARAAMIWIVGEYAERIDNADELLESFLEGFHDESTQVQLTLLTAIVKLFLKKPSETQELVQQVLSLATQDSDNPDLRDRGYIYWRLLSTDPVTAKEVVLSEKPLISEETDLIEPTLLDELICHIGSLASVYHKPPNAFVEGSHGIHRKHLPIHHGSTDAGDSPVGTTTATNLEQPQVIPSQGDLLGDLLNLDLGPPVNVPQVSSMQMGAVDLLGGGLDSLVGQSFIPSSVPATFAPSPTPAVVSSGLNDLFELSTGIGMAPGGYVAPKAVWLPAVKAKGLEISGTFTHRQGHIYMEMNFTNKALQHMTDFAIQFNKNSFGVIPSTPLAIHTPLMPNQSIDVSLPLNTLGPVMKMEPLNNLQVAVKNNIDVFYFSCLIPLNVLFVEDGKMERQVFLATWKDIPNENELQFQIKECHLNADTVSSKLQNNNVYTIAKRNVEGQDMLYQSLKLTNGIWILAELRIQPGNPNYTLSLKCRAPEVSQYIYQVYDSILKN
The nature of test [12]: yeast V-ATPase proton transport modulators, S. cerevisiae, pHLuorin, HTS validation (AID 504600; in the data active means response above about 15%;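 further: plate controls were DMSO for no effect and reference compound for full effect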). Conditions: S. cerevisiae pHLuorin cytosolic pH, at 10 µM, stronger effect = higher value.
Test [13] concerns anti-desmoglein-3 scFv antibody binding to human DSG3. Briefly: inhibitors of anti-DSG3 scFv binding to DSG3, pilot screen, biochemical, validation compound set, bead-based, flow cytometry (AID 588368;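 active means binding below the plate cutoff, the plate median minus 3 SD, with a reading above zero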;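 further: signal is the median channel fluorescence of bead-bound GFP antibody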). To be noted: Protein G beads, DSG3-Fc, scFv-GFP binding, at 10 µM, stronger effect = lower value.
A short description of test [14]: inhibitors of fungal efflux pumps CDR1, CDR2, MDR1, pilot screen, validation compound set, multiplex, phenotypic (AID 588506;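 active means efflux inhibition above 0.42, the validation set average plus 4 SD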;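 further: Nile Red retained in cells so higher fluorescence means more efflux inhibition; 0 = negative control wells and 1 = enniatin B 25 µM full block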). Conditions: S. cerevisiae pump-expressing triplex, Nile Red efflux flow cytometry; at 10 µM; stronger effect = higher value; the pumps come from Candida albicans.
The target in test [15] is ATP-binding cassette sub-family B member 6 (Homo sapiens) (UniProt Q9NP58). As to the kind of experiment: ABCB6 transporter inhibitors, pilot screen, K562-ABCB6 cells, flow cytometry, validation set (AID 588550;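 active means inhibition above the screen-wide mean plus 3 SD, about 51%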;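 further: 0% = DMSO wells and 100% = benzethonium chloride 70 µM positive control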). Conditions: K562-ABCB6 porphyrin accumulation, 1 h, at 10 µM, stronger effect = higher value.
ATP-binding cassette sub-family B member 6 (Homo sapiens), sequence (Q9NP58 whole entry, looked up): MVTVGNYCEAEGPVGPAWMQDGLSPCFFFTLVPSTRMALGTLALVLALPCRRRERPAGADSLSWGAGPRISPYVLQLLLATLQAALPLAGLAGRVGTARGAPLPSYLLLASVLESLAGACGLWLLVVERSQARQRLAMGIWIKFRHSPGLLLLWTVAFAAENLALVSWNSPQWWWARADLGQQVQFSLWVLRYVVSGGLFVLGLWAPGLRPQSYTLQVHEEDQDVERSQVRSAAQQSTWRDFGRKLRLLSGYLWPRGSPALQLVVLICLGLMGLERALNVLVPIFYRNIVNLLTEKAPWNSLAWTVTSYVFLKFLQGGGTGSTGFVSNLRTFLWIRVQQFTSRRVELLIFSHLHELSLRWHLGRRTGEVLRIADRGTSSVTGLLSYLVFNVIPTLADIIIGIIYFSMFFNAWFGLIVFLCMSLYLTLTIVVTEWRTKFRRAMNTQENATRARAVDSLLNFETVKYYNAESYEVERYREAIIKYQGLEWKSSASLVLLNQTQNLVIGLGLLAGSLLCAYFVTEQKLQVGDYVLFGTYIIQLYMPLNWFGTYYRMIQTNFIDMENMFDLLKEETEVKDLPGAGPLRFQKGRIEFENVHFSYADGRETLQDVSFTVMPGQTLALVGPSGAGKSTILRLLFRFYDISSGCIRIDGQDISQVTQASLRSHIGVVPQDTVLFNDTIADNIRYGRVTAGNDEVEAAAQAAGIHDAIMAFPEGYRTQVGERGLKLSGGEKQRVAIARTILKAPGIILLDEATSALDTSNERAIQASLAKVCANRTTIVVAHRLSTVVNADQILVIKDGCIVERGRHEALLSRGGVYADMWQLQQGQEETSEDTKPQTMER
Test [16] is described as follows: promoters of myeloid differentiation in arrested cells, primary screen, cell-based, GFP/MAC1 double positive, flow cytometry, validation set (AID 588685;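 active means differentiation response of at least 50%, scaled between solvent and reference control, from cells with both markers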;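 further: compound exposure lasts four days before antibody staining and flow analysis; 0% = DMSO wells and 100% = 5 µM fulvestrant positive control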). Conditions: ER-HoxA9 marrow cells, stronger effect = higher value, normalized: vehicle 0, fulvestrant 100.

Results filed as inconclusive are left out. Active and inactive are the calls of the source.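 How the source made its calls, unless noted: active means GFP response, as percent of the DMSO control, above the screen-wide mean plus 3 SD, about 139; inconclusive means no response measured because the compound's own fluorescence interfered; inactive means the rest.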

Beta-adrenergic receptor kinase 1 (Homo sapiens), sequence (P25098 whole entry, looked up): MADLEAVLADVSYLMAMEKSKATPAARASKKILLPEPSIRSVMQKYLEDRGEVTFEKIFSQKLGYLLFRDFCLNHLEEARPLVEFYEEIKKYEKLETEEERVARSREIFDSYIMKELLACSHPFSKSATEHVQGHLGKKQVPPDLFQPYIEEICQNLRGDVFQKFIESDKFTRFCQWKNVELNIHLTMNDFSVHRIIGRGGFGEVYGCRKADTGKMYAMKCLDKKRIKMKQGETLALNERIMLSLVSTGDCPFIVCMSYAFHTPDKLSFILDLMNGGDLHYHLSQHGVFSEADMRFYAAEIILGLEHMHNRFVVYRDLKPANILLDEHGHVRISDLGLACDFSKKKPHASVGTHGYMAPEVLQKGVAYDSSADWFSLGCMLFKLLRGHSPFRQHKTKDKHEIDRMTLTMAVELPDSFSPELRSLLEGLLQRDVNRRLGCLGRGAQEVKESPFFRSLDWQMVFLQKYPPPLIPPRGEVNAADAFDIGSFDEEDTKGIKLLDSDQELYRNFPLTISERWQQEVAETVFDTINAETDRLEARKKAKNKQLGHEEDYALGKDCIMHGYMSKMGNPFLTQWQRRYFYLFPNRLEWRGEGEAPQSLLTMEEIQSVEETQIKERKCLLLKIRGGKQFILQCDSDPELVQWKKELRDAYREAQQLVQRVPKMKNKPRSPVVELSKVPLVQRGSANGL

As for `CC(=O)c1cccc2c(O)c(C3=Nc4ccccc4C3=O)[nH]c12`, the percent of DMSO control GFP in [1] was 88% (inactive). The GFP response vs DMSO in test [2] is 118% (inactive); in test [4], 85.3% (inactive). For the same molecule, the percent response of DMSO control in [3] was 114% (inactive). Moreover, the GFP response, % of DMSO in [5] is 90.8% (inactive). This molecule also came in with a double positive events in test [6] of 69.7%. Besides, the vesicle binding response in test [6] was 202% (inactive). The inhibition in test [7] is -29.4% (inactive); in [11], -5.62% (inactive); in test [15] it was 9% (inactive). The superoxide response (% of plate) in test [8] is 129% (inactive). Further, the aptamer binding inhibition in test [9] is 4% (inactive). For the same molecule, the response in test [10] was -1.02% (inactive); in test [12] it was 0.43% (inactive). For the same molecule, the binding (% of control) in test [13] is 103% (inactive). Besides, the efflux inhibition (fraction of control) in test [14] was 0.23 (inactive). Besides, the differentiation response in [16] was 4.91% (inactive).

As for `O=c1[nH]cnc2[nH]ncc12`, the percent of DMSO control GFP in test [1] is 103% (inactive). Besides, the GFP response vs DMSO in [2] was 103% (inactive); in test [4] it was 90.4% (inactive). For the same molecule, the percent response of DMSO control in test [3] is 96.5% (inactive). Also, the GFP response, % of DMSO in test [5] is 95% (inactive). The molecule further yielded a double positive events in test [6] of 55.6%. Further, the vesicle binding response in test [6] is 154% (inactive). Moreover, the inhibition in test [7] is 15% (inactive); in test [11], 2.53% (inactive); in test [15], -64% (inactive). Further, the superoxide response (% of plate) in test [8] was 98% (inactive). For the same molecule, in test [9], the aptamer binding inhibition is 0% (inactive). The response was -2.08% (inactive) in test [10] and -1.12% (inactive) in test [12]. Moreover, the binding (% of control) in [13] was 103% (inactive). Also, the efflux inhibition (fraction of control) in [14] is 0.005 (inactive). Also, in test [16], the differentiation response was 7.13% (inactive).

Take `Cc1ccc2c(c1)c(=O)c1c3n2CCN(C(=O)CCl)C3CC1` (stereo not given): the percent of DMSO control GFP in [1] is 96.3% (inactive). The GFP response vs DMSO was 102% (inactive) in test [2] and 106% (inactive) in test [4]. Further, in [3], the percent response of DMSO control was 97% (inactive). Besides, in test [5], the GFP response, % of DMSO is 111% (inactive). In test [6], this molecule registered a double positive events of 58.2%. Further, the vesicle binding response in test [6] was 198% (inactive). The values for the inhibition in [7], in test [11] and in [15] were -10.5% (inactive), 20.6% (inactive) and 1% (inactive), respectively. Moreover, in test [8], the superoxide response (% of plate) is 108% (inactive). Besides, in test [9], the aptamer binding inhibition was 18% (inactive). Besides, the response is -25.7% (inactive) in [10] and -19.6% (inactive) in test [12]. Also, the binding (% of control) in [13] was 96.7% (inactive). For the same molecule, the efflux inhibition (fraction of control) in test [14] is 0.46 (active). Moreover, the differentiation response in test [16] was 0.92% (inactive).

Take `Cc1cc(C(=O)Nc2ccccc2C(=O)N2CCCCC2)ccc1[N+](=O)[O-]`: in test [1], the percent of DMSO control GFP is 98.4% (inactive). For the same molecule, the GFP response vs DMSO is 103% (inactive) in test [2] and 114% (inactive) in test [4]. Also, the percent response of DMSO control in test [3] is 86.7% (inactive). Moreover, the GFP response, % of DMSO in test [5] was 103% (inactive). The molecule further had a double positive events in [6] of 62.3%. Besides, the vesicle binding response in [6] was 168% (inactive). In addition, the results for the inhibition in test [7], in test [11] and in [15] were -7.08% (inactive), 19.6% (inactive) and 8% (inactive), respectively. Moreover, in [8], the superoxide response (% of plate) was 124% (inactive). In addition, the aptamer binding inhibition in [9] was 1% (inactive). Moreover, the response was -23.4% (inactive) in [10] and -4.47% (inactive) in [12]. Further, in [13], the binding (% of control) is 108% (inactive). In addition, in [14], the efflux inhibition (fraction of control) was -0.04 (inactive). The differentiation response in test [16] was -8.93% (inactive).

As to `Cc1ccc(S(=O)(=O)N[C@@H](Cc2ccccc2)C(=O)CCl)cc1`, the percent of DMSO control GFP in [1] was 99.2% (inactive). Also, the results for the GFP response vs DMSO in test [2] and in [4] were 91.8% (inactive) and 108% (inactive), respectively. Also, the percent response of DMSO control in test [3] is 92.5% (inactive). In addition, the GFP response, % of DMSO in test [5] was 107% (inactive). This molecule had a double positive events in [6] of 59.9%. For the same molecule, in [6], the vesicle binding response is 101% (inactive). Further, the inhibition is 48.3% (inactive) in test [7], -2.91% (inactive) in test [11] and 9% (inactive) in [15]. The superoxide response (% of plate) in test [8] is 100% (inactive). Moreover, in test [9], the aptamer binding inhibition is 8% (inactive). In addition, the response in test [10] was 11.3% (inactive); in [12] it was -3.47% (inactive). The binding (% of control) in [13] was 99% (inactive). For the same molecule, the efflux inhibition (fraction of control) in [14] was 0.04 (inactive). Also, the differentiation response in test [16] is -4% (inactive).

The term inhibition denotes the relative decrease from the control value, in per cent.
